Source: PubChem (National Center for Advancing Translational Sciences (NCATS))
Only a selection was taken, and hits are over-represented in it overall.
IL-1B inflam inh – qHTS for Inhibitors of Inflammasome Signaling: IL-1-beta AlphaLISA Primary Screen; THP-1 LPS/ATP IL-1B secretion, AlphaLISA, 16 h; active compounds read low; 360,000 tested, 4.7% active; activity change, % at 57.5 µM; in the data active = activity change below about -50%; inconclusive = mostly about -30% to -49%
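THP-1 cells pretreated 1 hr with compounds (up to 57.5 uM final), then stimulated with LPS (250 ng/mL final) plus ATP (1.25 mM final); secreted IL-1B measured by AlphaLISA after 16 hr, decreased signal indicating inhibition.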
HT1080 IDH1KD tx – qHTS for induction of synthetic lethality in tumor cells producing 2HG: qHTS for the HT-1080-IDH1KD cell line | HT-1080 IDH1 knockdown viability, ATP luminescence, 48 h | Potency, µM (doses to about 46.1 µM), most hits filed as cytotoxic | 360,000 tested, 2% active | AID 686971, 2013
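Cytotoxicity counter-line: IDH1KD HT-1080, 48 h, CellTiter-Glo. Curves classed by r2, magnitude and activity.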
ALOX12 inh – Primary qHTS assay for inhibitors of human arachidonate 12S-lipoxygenase (ALOX12): Round 2; purified 12hLO, xylenol orange hydroperoxide absorbance; Potency, µM (highest dose often 108 µM), actives largely listed as inhibitors; 580,000 tested, 1.1% active
Target sequence (P18054 whole entry, looked up): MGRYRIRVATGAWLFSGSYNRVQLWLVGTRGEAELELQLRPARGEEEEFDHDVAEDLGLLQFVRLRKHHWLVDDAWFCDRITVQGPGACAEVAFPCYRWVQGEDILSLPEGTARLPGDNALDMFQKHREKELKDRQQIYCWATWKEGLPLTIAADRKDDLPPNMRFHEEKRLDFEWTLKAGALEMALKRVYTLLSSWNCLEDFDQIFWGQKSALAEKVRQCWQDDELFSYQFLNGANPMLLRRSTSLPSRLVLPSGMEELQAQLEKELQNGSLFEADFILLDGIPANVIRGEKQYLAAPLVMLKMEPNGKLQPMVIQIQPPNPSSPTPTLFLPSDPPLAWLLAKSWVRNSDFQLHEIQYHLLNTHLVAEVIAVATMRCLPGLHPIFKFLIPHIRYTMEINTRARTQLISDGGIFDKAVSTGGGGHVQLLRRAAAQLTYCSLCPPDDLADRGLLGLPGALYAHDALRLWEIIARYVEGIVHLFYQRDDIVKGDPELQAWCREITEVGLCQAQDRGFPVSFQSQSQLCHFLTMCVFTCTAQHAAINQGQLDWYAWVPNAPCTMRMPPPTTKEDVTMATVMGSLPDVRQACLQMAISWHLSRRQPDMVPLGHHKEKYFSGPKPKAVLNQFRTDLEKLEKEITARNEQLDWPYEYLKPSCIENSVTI
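Hydroperoxide product was detected by ferrous iron/xylenol orange as the 573 to 405 nm absorbance ratio. Arachidonic acid at 40 uM (final) was turned over for 30 min at room temperature by 150 nM human 12hLO, pH 7.0 Hepes buffer, after 15 min compound preincubation.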
DT40 TDP1 no CPT – qHTS for Inhibitors of human tyrosyl-DNA phosphodiesterase 1 (TDP1): qHTS in cells in absence of CPT; DT40 Tdp1-/- hTDP1 cells, no CPT, ATP luminescence, 48 h; Potency, µM (series often up to 46.2 µM), usual class: inhibitors; 420,000 tested, 15% active; AID 686978, 2013; note: nearly all actives have a fitted effect of over 55% in size
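A cellular qHTS used chicken DT40 cells lacking endogenous Tdp1 but carrying stably transfected human TDP1. Compounds were applied without camptothecin, and cell growth kinetics were judged by ATP-dependent luminescence after ≥48 hr.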
DT40 TDP1 CPT – qHTS for Inhibitors of human tyrosyl-DNA phosphodiesterase 1 (TDP1): qHTS in cells in presence of CPT; chicken DT40 Tdp1-/-;hTDP1 cells + 20 nM CPT, ATP luminescence, 48 h; Potency, µM (highest dose often 46.2 µM), hits mostly inhibitors; 420,000 tested, 12% active; note: nearly all actives have a fitted effect of over 55% in size
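Chicken DT40 Tdp1-/- cells stably complemented with human TDP1 were seeded at 400 cells/well in medium containing 20 nM camptothecin, exposed to pin-transferred compounds, and grown at 37 °C for at least 48 hr. Viability was read as ATP luminescence.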
HT1080NT lethal – qHTS for induction of synthetic lethality in tumor cells producing 2HG: qHTS for the HT-1080-NT fibrosarcoma cell line; 360,000 tested, 1.6% active; HT-1080-NT fibrosarcoma viability, CellTiter-Glo ATP luminescence, 48 h; Potency, µM (titrated, usually from 46.1 µM), usual class: cytotoxic;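 note: NT is the 2HG producing partner of a matched IDH1 knockdown line; nearly all actives have a fitted effect of over 55% in size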
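750 cells/well, RPMI + 5% FBS; 2 h settle, compound pin-transfer, 48 h at 37 degrees C. CellTiter-Glo 10 min RT, luminescence. Normalized to DMSO and media-only wells.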
A number is an active result; - = inactive; ? = inconclusive; . = no result shown. Unless noted, calls come from the whole dose curve; as a rule, active = well fitted curve in the direction sought with a large enough effect; inconclusive = small, poorly fitted or top-dose-only effect, or another doubt; inactive = no such curve, though single readings can be large; an effect the other way counts as inactive or inconclusive.

SMILES	IL-1B inflam inh	HT1080 IDH1KD tx	ALOX12 inh	DT40 TDP1 no CPT	DT40 TDP1 CPT	HT1080NT lethal
Cc1cc2cc(C(=O)N3CCc4c([nH]c5ccccc45)C3c3ccccn3)ccc2o1 (stereo not drawn)	-	?	-	18µM	?	-
O=C(c1ccc2c(c1)N(Cc1ccccc1)C(=O)c1ccccc1S2(=O)=O)N1CCCCCC1	.	.	-	?	?	.
CCCN(CCC)c1ncnc2nc[nH]c12	-	-	-	?	?	-
CCCN1C(=O)/C(=c2\sc3nc(=O)c(Cc4ccc(C)cc4)nn3c2=O)c2ccccc21	?	-	50µM	-	-	-
CCOC(=O)c1c(-c2ccccc2)[nH]c2ccc(O)cc12	-54.9	-	-	?	-	-
CCOc1ccc(NC(=O)c2oc3ccccc3c2NC(=O)c2cc3ccccc3o2)cc1	.	.	-	?	-	.
O=C(c1ccc2c(c1)N(Cc1cccc(Cl)c1)C(=O)c1ccccc1S2(=O)=O)N1CCCCC1	.	.	?	?	16.4µM	.
Cc1ccccc1Nc1cc(C(=O)NCc2cccs2)c2ccccc2n1	.	.	?	?	21µM	.
COc1cccc(-c2n[nH]nc2C2=CC(=O)C[C@H](c3ccc(F)cc3)C2)c1	?	-	-	?	?	-
Cc1cccc2[nH]c3c(N4CCN(C(=O)c5ccco5)CC4)ncnc3c12	?	-	.	18µM	?	-
COc1cccc(C(=O)C(C#N)=C(SC)SC)c1	-	-	-	2.3µM	2.6µM	-
COc1ccc(N2CCN(C(=O)c3ccc4c(=O)n5c(nc4c3)CCCCC5)CC2)cc1	-	-	-	?	-	-
Cc1cccc(/C=N\NC(=O)c2sccc2-n2cccc2)c1	-	-	-	-	-	-
CCN(CC)S(=O)(=O)c1cccc2cccnc12	-	-	-	-	-	-
O=C(Nc1ccc2ccccc2c1)C(C1CC1)n1c(=O)c(-c2cc3ccccc3[nH]2)nc2ccccc21 (stereo not drawn)	-	?	?	?	?	?
CCC1(O)CCC12CCN(C(=O)c1ccsc1)CC2 (stereo not drawn)	.	.	-	.	.	.
CCOc1cc(N2CCOCC2)c(OCC)cc1NC(=O)Cc1ccccc1OC	-	-	-	18µM	16µM	-
COc1ccc(/C=C/C(=O)c2cc(O)ccc2O)cc1	.	.	.	16.4µM	16.4µM	.
NC(N)=NN=C(c1ccc(F)cc1)c1ccc(C(F)(F)F)cc1	-104.4	7.31µM	?	2.31µM	2.59µM	2.91µM
Cc1nc(C2CC(N)C2)cc(N2CCC(CN3CCCC3=O)CC2)n1 (stereo not drawn)	.	.	-	.	.	.
O=C(NCCc1ccccc1)c1nc(-c2ccc(Cl)cc2)n2c1CCCCC2	.	.	-	10.3µM	11.6µM	.
O=C(OC(C(=O)Nc1ccc(Cl)cc1C(F)(F)F)c1ccccc1)c1ccccc1O (stereo not drawn)	.	.	-	.	.	.
CCN(CC)S(=O)(=O)c1ccc(N2CCOCC2)c(NC(=O)COc2ccccc2)c1	-	-	-	?	?	-
CC(C)N1CCN(C(=O)C23CCCC=C2N(c2ccccc2)C(=O)CC3)CC1 (stereo not drawn)	.	.	-	.	.	.
CCn1cc(-c2ccc(C)cc2)cc1C(=O)N1CCCN(C)CC1	.	.	-	.	.	.
CN(C)CCNC(=O)c1sc2nc(-c3ccccc3)cc(C(F)(F)F)c2c1N	-99	18µM	-	16µM	?	23µM
CCN(CC)S(=O)(=O)c1ccc(N2CCOCC2)c(NC(=O)c2cc3ccccc3oc2=O)c1	-	-	-	16.4µM	?	-
COc1ccc(-c2ccc(CN3C(C)C(=O)N(Cc4cn(CCC5OCCO5)nn4)CCS3(=O)=O)cc2)cn1 (stereo not drawn)	-	-	?	20.6µM	?	-
O=C(c1cccc(OC2CCN(Cc3cc(F)cc(F)c3)CC2)c1)N1CCCC1	-	-	-	?	?	-
